From PubChem BioAssay (NCI)
This is part of a sample that, as a whole, favours compounds with a hit. Of some 83,000 tested, about 20% had one in any assay.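 Method: cells in 96-well plates; compound added at one concentration; 48 h incubation; percent growth measured; values under 10 scored active.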 A number with no mark means an inactive call. Activity calls are given as the source filed them.

Key:
Assay in all cases: NCI-60 one-dose screen, 48 h (100 = growth as untreated, 0 = no growth, -100 = all killed)
Details in all cases: 10 µM unless noted
SR leukemia = test system: SR leukemia
RPMI-8226 leukemia = test system: RPMI-8226 leukemia
OVCAR-8 ovarian = test system: OVCAR-8 ovarian
OVCAR-5 ovarian = test system: OVCAR-5 ovarian
OVCAR-4 ovarian = test system: OVCAR-4 ovarian
SK-OV-3 ovarian = test system: SK-OV-3 ovarian
IGROV1 ovarian = test system: IGROV1 ovarian
OVCAR-3 ovarian = test system: OVCAR-3 ovarian
NCI/ADR-RES ovarian = test system: NCI/ADR-RES ovarian
T-47D breast = test system: T-47D breast
BT-549 breast = test system: BT-549 breast
MDA-MB-435 melanoma = test system: MDA-MB-435 melanoma
SW-620 colon = test system: SW-620 colon
MCF7 breast = test system: MCF7 breast
HCT-116 colon = test system: HCT-116 colon
HCC-2998 colon = test system: HCC-2998 colon
KM12 colon = test system: KM12 colon
HS 578T breast = test system: HS 578T breast

SMILES | growth (SR leukemia) | growth (RPMI-8226 leukemia) | growth (OVCAR-8 ovarian) | growth (OVCAR-5 ovarian) | growth (OVCAR-4 ovarian) | growth (SK-OV-3 ovarian) | growth (IGROV1 ovarian) | growth (OVCAR-3 ovarian) | growth (NCI/ADR-RES ovarian) | growth (T-47D breast) | growth (BT-549 breast) | growth (MDA-MB-435 melanoma) | growth (SW-620 colon) | growth (MCF7 breast) | growth (HCT-116 colon) | growth (HCC-2998 colon) | growth (KM12 colon) | growth (HS 578T breast)
Cc1ccnc(Nc2nc3ccccc3[nH]2)n1 | 97.1% | 94.1% | 106% | 95.3% | 109% | 101% | 97.6% | 132% | 112% | 86.5% | 112% | 107% | 99.3% | 98.8% | 103% | 112% | 118% | –
CC(=O)Nc1ncc(S(=O)(=O)c2ccc([N+](=O)[O-])cc2)s1 | 96.4% | 100% | 103% | 109% | 102% | 94% | 112% | 120% | 118% | 91.4% | 108% | 111% | 101% | 105% | 98.9% | 128% | – | –
CCCCCCCCCCCCCCCCCCSC(=N)N | -13.5% (active) | 61.7% | 86.9% | 83.2% | 76.1% | 83.3% | 70.5% | 89.5% | 81% | 90% | 104% | 84.7% | 46.3% | 51.7% | 66.6% | 45.2% | 64.5% | –
N#C/C(=C\NC(=S)N=Nc1c(O)[nH]c2ccccc12)c1nc2ccccc2s1 | 77.3% | 97% | 96% | 105% | 93.7% | 92.8% | 85.4% | 103% | 103% | 71.6% | 101% | 108% | 93% | 76% | 92.3% | 113% | – | –
OCC1OC(n2ccc3c2ncn2ncnc32)C(O)C1O (configuration not stated) | 20.6% | 60.7% | 6.1% (active) | 30.2% | 53.3% | 58% | 53.4% | 28.9% | – | 10.9% | 23.3% | 62.1% | 26.2% | 9.97% (active) | 20.5% | 29.1% | 27.6% | 65.2%
O=C(O)Cc1ccc(Cl)cc1 | 44.8% | 99.1% | 97.7% | 111% | 107% | 121% | 109% | 150% | 109% | 117% | 105% | 97.3% | 111% | 99.2% | 77.4% | 108% | 113% | –
ON1CCCC1 | 90.3% | 88.2% | 103% | 103% | 107% | 102% | 108% | 112% | 102% | 98.6% | 96.7% | 107% | 101% | 95% | 97.4% | 98.8% | 110% | –
O=C1NCC2CCCC1C2 (configuration not stated) | 110% | 118% | 99.3% | 107% | 103% | 110% | 107% | 114% | 106% | 118% | 98.3% | 112% | 120% | – | 101% | 93.1% | 107% | –
O=C(CCl)Oc1ccc([N+](=O)[O-])cc1 | 102% | 103% | 102% | 107% | 106% | 133% | 106% | 121% | 105% | 105% | – | 107% | 113% | 99.5% | 110% | 102% | – | –
COc1ccc2c(ccc[n+]2C)c1 | 115% | 85.4% | 94.8% | 99.9% | 91.9% | 107% | 85.3% | 82.7% | 106% | 102% | 113% | 110% | 101% | 96.1% | 99.8% | 104% | 90.6% | –
COC1OC(COC(C)=O)C(OC(C)=O)C(OC(C)=O)C1OC(C)=O (configuration not stated) | 95.5% | 96.4% | 97.9% | 93% | 86.5% | 101% | 118% | 96% | 95.2% | 91.7% | 101% | 105% | 109% | 93% | 87.4% | 101% | 106% | –
c1ccc(-c2ccc3ccccc3c2)cc1 | 80.7% | 104% | 97.1% | 99.6% | 108% | 90.5% | 85.3% | 103% | 105% | 81.4% | 98.8% | 103% | 90.5% | 82.2% | 95.9% | 107% | 92.9% | –
O=C(O)CSCC(=O)Nc1cc(C(F)(F)F)ccc1Cl | 96.1% | 106% | 107% | 104% | 119% | 109% | 112% | 113% | 117% | 102% | 114% | 111% | 125% | 102% | 107% | 118% | 105% | –
OCC1CCC(O)C(CO)N1 (configuration not stated) | 101% | 83.7% | 112% | 88.4% | 94.6% | 118% | 110% | 107% | 118% | 111% | 100% | 102% | 101% | 92.6% | 102% | 115% | 103% | –
c1ccc(Oc2c3ccccc3nc3ccccc23)cc1 | -0.679% (active) | -20.9% (active) | 23.7% | 35.3% | 15% | 39% | -9.18% (active) | -3.62% (active) | 47.6% | 56.2% | 25.2% | -5.48% (active) | 19.2% | 14.2% | -25.7% (active) | 20.9% | 0.624% (active) | –
Cc1cc(CO)c(O)c(CO)c1 | 77.8% | 91% | 105% | 101% | 122% | 106% | 108% | 113% | 96.1% | 96.4% | 94.7% | 106% | 99.9% | – | 98.2% | 96.8% | 107% | –
N#C/C(=C\c1ccc2c(c1)OCO2)c1ccccc1 | 14.2% | 74.8% | 90.1% | 79.6% | 99.8% | 87.3% | 62.8% | 79.4% | 47.8% | 61.4% | 65.2% | -1.53% (active) | 41.4% | 53% | 53.3% | 76.4% | 42.8% | –
CNc1ccccc1C(N)=O | 109% | 110% | 103% | 117% | 109% | 107% | 100% | 114% | 97.9% | 98.1% | 101% | 105% | – | 92.7% | 96.8% | 106% | 101% | –
COC1OC(C(COC(C)=O)OC(C)=O)C(OC(C)=O)C(OC(C)=O)C1OC(C)=O (configuration not stated) | 87.3% | 98.7% | 103% | 89.7% | 107% | 110% | 104% | 118% | 105% | 103% | 106% | 114% | 104% | 96% | 106% | 115% | 117% | –
COc1ccc(Br)c(C=O)c1 | 8.35% (active) | 22.2% | 69.1% | 93.1% | 88.5% | 103% | 92.3% | 74.2% | 51.6% | 69.9% | 76.6% | 49.8% | – | 31.5% | 22.5% | 86% | 93.7% | –
